According to PubChem BioAssay (NCI):
This is part of a sample that, as a whole, favours compounds with a hit. Of some 83,000 tested, about 20% had one in any assay.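 Results are percent growth after 48 hours of single-concentration exposure. 100 means growth as in untreated cells, lower positive values show inhibition; negative values down to -100 show cell death.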 Unmarked numbers belong to inactive results. The source made the active and inactive calls. Rule for the calls: active = growth percent below 10; inactive = the rest.

tested on: K-562 leukemia; assay: NCI-60 one-dose screen, 48 h (100 = growth as untreated, 0 = no growth, -100 = all killed); details: 10 µM

In order of falling growth:
1. O=C(CSc1nnc(-c2ccc(Cl)cc2)o1)Nc1ccc(C(=O)/C=C/c2ccc(Cl)cc2)cc1  93.4%
2. CCOC(=O)c1cc(C(=O)c2ccc(F)cc2F)n2ccccc12  85.9%
3. O=S(=O)(Oc1ccc(-c2ccc3sccc3c2)cc1)c1ccc(F)cc1  78.7%
4. CC(C)N(CCOc1cccc(-c2nc3sccn3c2-c2ccnc(S(C)(=O)=O)n2)c1)C(C)C  69.1%
5. CCN(CC)CCOc1cccc2c1C(=O)c1cccc(OCCN(CC)CC)c1C2=O  27.9%
6. COc1cc2c(cc1NC(=O)C(Cl)Cl)-c1ccc(NC(=O)C(Cl)Cl)cc1C2  20.7%
7. CC[C@@H](C(=O)[C@@H](C)[C@@H](O)[C@H](C)[C@@H]1O[C@@H]([C@@H](CC)C(=O)N(CC)CC)CC[C@@H]1C)C1O[C@]2(C=CC(=O)[C@]3(CC[C@@](C)([C@H]4CC[C@](O)(CC)[C@H](C)O4)O3)O2)[C@H](C)C[C@@H]1C (some centres not stated)  19.3%
8. COc1ccc(-c2onc(N)c2-c2cc(OC)c3c(c2)OCO3)cc1  13%
9. COc1cc(-c2nn(-c3ccc(NC(=O)NCCCNC(=O)c4ccccc4)cc3)cc2-c2ccncc2)ccc1Cl  12.4%

With COc1cc(/C=C/c2cc(/C=C/c3ccc(O)c(OC)c3)n(C(=O)Nc3ccc(C)cc3)n2)ccc1O the growth was 2.29% (active).
COc1ccc(-c2cc(-c3ccccc3)nc(SCCCC(=O)NO)n2)cc1 was tested, and the growth was 6.74% (active).
In the case of CN(C)CCCOc1ccc(OCCCN(C)C)c2c1C(=O)c1ccccc1C2=O, the growth is reported as 7.12% (active).
